Growth data for eight compounds are collected here from PubChem BioAssay (NCI).

Each structure is given as a SMILES string. This is part of a sample that, as a whole, favours compounds with a hit. Of some 83,000 tested, about 20% had one in any assay.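 Treatment: one concentration, 48 hours, 96-well format. Scoring: percent growth, with anything below 10 considered active.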 Unmarked numbers belong to inactive results. The source made the active and inactive calls.

What all share (test): NCI-60 one-dose screen, 48 h (100 = growth as untreated, 0 = no growth, -100 = all killed)
The subject of one test is HCT-15 colon. The following applies: 10 µM unless noted.
The next test deals with HT29 colon. The note with it: 10 µM unless noted.
The next test deals with SNB-75 CNS. The note with it: 10 µM unless noted.
For a further test, the system named is SNB-19 CNS. The following applies: 10 µM unless noted.
For another test, the system named is U251 CNS. The note with it: 10 µM unless noted.
The subject of another test is SK-MEL-5 melanoma. The following applies: 10 µM unless noted.
In a further test the test system is UACC-62 melanoma. The following applies: 10 µM unless noted.
For another test, the system named is LOX IMVI melanoma. The following applies: 10 µM unless noted.
For another test, the system named is SK-MEL-28 melanoma. The following applies: 10 µM unless noted.
The test system of another test is EKVX NSCLC. The following applies: 10 µM unless noted.
A further test concerns SN12C renal. The following applies: 10 µM unless noted.
Another test has as its system UO-31 renal. The following applies: 10 µM unless noted.
In a further test the test system is TK-10 renal. The following applies: 10 µM unless noted.
Another test has as its system ACHN renal. The following applies: 10 µM unless noted.
The next test has as its system CAKI-1 renal. The following applies: 10 µM.
The test system of another test is A498 renal. The following applies: 10 µM unless noted.
The test system of another test is CCRF-CEM leukemia. The following applies: 10 µM unless noted.
A further test concerns SK-MEL-2 melanoma. The following applies: 10 µM unless noted.
The subject of another test is MOLT-4 leukemia. The note with it: 10 µM unless noted.
The subject of the next test is PC-3 prostate. The following applies: 10 µM unless noted.

Regarding `COc1cc2c3c(n(CCCNCC4CC4)c(=O)c2cc1OC)-c1cc2c(cc1C3=O)OCO2`, the growth with HCT-15 colon is -72.2% (active); with HT29 colon, -70.6% (active); with SNB-75 CNS it was 66.8%; in the test with SNB-19 CNS it was 42.3%; in the test on U251 CNS it was -95.7% (active); in the test with SK-MEL-5 melanoma, 53.2%. Further, the growth in the test on UACC-62 melanoma was 45.7%; in the test on LOX IMVI melanoma, -77.7% (active); with SK-MEL-28 melanoma it was 89.7%; with EKVX NSCLC, 66%; in the test on SN12C renal it was 44.6%; in the test on UO-31 renal it was 49.8%. Further, the growth in the test on TK-10 renal was 72.5%; with ACHN renal, -73.1% (active); in the test with CAKI-1 renal it was -72.5% (active); with A498 renal, 68.6%; with CCRF-CEM leukemia it was -9.44% (active).
As for `CCCCCc1ccc(S(=O)(=O)N(C(C)=O)c2cccc(-c3csc(N(CCN4CCN(C)CC4)C(C)=O)n3)c2)cc1`, the growth is -13.6% (active) in the test on HCT-15 colon; -41.4% (active) in the test with HT29 colon; 64% with SNB-75 CNS; 60.6% in the test with SNB-19 CNS; -10.8% (active) in the test with U251 CNS; -97.7% (active) with SK-MEL-5 melanoma. The growth was -71.4% (active) in the test with UACC-62 melanoma; -92.1% (active) in the test with LOX IMVI melanoma; -85.8% (active) in the test with SK-MEL-28 melanoma; 92.8% in the test with SK-MEL-2 melanoma; 61.8% in the test on EKVX NSCLC; 62.6% in the test on SN12C renal. Moreover, the growth in the test with UO-31 renal is -69.2% (active); in the test on TK-10 renal, 99.2%; in the test with ACHN renal, -10.5% (active); in the test with CAKI-1 renal it was 20.5%; in the test with A498 renal it was 71.1%; with CCRF-CEM leukemia, 4.61% (active). Besides, the growth in the test on MOLT-4 leukemia is -9.16% (active).
As for `O=C(Cn1cc(CN2C(=O)c3ccc([N+](=O)[O-])cc3C2=O)nn1)Nc1ccc(F)cc1Cl`, the growth with HCT-15 colon is 99.5%; with HT29 colon it was 102%; with SNB-75 CNS it was 92.6%; in the test with SNB-19 CNS, 97.2%; with U251 CNS, 97.3%; with PC-3 prostate, 92.6%. For the same compound, the growth in the test with SK-MEL-5 melanoma is 101%; with LOX IMVI melanoma, 107%; in the test with SK-MEL-28 melanoma, 99.9%; in the test on SK-MEL-2 melanoma, 101%; with EKVX NSCLC, 97.7%; in the test with SN12C renal it was 101%. Further, the growth in the test on UO-31 renal was 81.3%; in the test with TK-10 renal, 91.2%; in the test on ACHN renal it was 96.9%; in the test with CAKI-1 renal it was 89.9%; with CCRF-CEM leukemia, 95.6%; in the test on MOLT-4 leukemia, 108%.
As to `O=c1oc2ccc(-c3ccc(F)cc3F)cc2c(=O)n1-c1cccc(C(F)(F)F)c1`, the growth is 9.93% (active) with HCT-15 colon; 91.3% in the test on HT29 colon; 15.5% in the test on SNB-75 CNS; 9.99% (active) in the test with SNB-19 CNS; 10.2% with U251 CNS; -72.4% (active) in the test with SK-MEL-5 melanoma. Further, the growth in the test on UACC-62 melanoma is -6.07% (active); in the test with LOX IMVI melanoma it was 0.939% (active); in the test with SK-MEL-28 melanoma, 23.4%; in the test with SK-MEL-2 melanoma, -12.5% (active); with EKVX NSCLC it was 8.73% (active); in the test on SN12C renal it was 1.14% (active). In addition, the growth with UO-31 renal is -18.5% (active); in the test with ACHN renal, 4.3% (active); in the test on CAKI-1 renal it was -12.2% (active); in the test on A498 renal it was -34.1% (active); in the test with CCRF-CEM leukemia, 22.6%; with MOLT-4 leukemia it was 5.65% (active).
Consider `C=C1C(=O)O[C@@H]2C[C@@H](C)[C@H](OC)CC(=O)[C@](C)(OC(C)=O)C[C@H](OC(=O)/C(C)=C\C)[C@@H]12`, for which the growth was 58.9% in the test on HCT-15 colon; 59.5% with HT29 colon; 78.7% with SNB-75 CNS; 99.1% in the test on SNB-19 CNS; 91.5% in the test on U251 CNS; 83.6% with PC-3 prostate. Further, the growth is 84.4% in the test on LOX IMVI melanoma; 87.5% with SK-MEL-2 melanoma; 83.9% with EKVX NSCLC; 72.4% in the test with UO-31 renal; 55.9% in the test on TK-10 renal; 5.58% (active) in the test on ACHN renal. The growth is 41.3% in the test on CAKI-1 renal, 150% in the test with A498 renal, -12.7% (active) in the test with CCRF-CEM leukemia and 38.1% in the test on MOLT-4 leukemia.
Consider `O=C(c1ccc(O)cc1)[C@@H]1[C@@H]2CCCN2[C@@]2(C(=O)N(C(=O)c3ccc(F)cc3)c3ccccc32)[C@H]1c1ccc(F)cc1`, for which the growth with HCT-15 colon was 86.6%; in the test on HT29 colon it was 104%; with SNB-75 CNS, 73.5%; in the test with SNB-19 CNS, 93.3%; in the test with U251 CNS, 94.3%; in the test on PC-3 prostate, 78.3%. Moreover, the growth in the test with SK-MEL-5 melanoma is 95%; in the test on SK-MEL-28 melanoma, 99.2%; in the test on SK-MEL-2 melanoma, 110%; with EKVX NSCLC it was 83.4%; with SN12C renal, 87.3%; in the test on UO-31 renal, 60.4%. Further, the growth in the test with TK-10 renal is 143%; in the test on ACHN renal it was 90%; in the test on CAKI-1 renal it was 70.1%; in the test on A498 renal it was 82.5%; in the test with CCRF-CEM leukemia it was 67.2%; with MOLT-4 leukemia, 68%.
Take `CC(C)SC1=NC(=C(C(=N1)NC2=ClC=CC=C2)C#N)C3=CC=CC=C3`: the growth in the test with HCT-15 colon is 63%; with HT29 colon, 80.5%; in the test on SNB-75 CNS, 26.5%; with SNB-19 CNS, 69.5%; in the test with U251 CNS it was 49.7%; in the test with PC-3 prostate, 78.2%. For the same compound, the growth in the test with SK-MEL-5 melanoma was 91.2%; in the test with LOX IMVI melanoma it was 70%; in the test on SK-MEL-28 melanoma, 87.7%; in the test on SK-MEL-2 melanoma it was 125%; in the test on EKVX NSCLC, 84%; with SN12C renal, 36.7%. Moreover, the growth with UO-31 renal was 24.7%; in the test with ACHN renal it was 23.4%; with CAKI-1 renal, 64.5%; in the test with A498 renal, 71.6%; in the test with CCRF-CEM leukemia, 63.4%; with MOLT-4 leukemia, 83.3%.
On to `C[C@@H]1C[C@H]2C(=O)OCC(NC(=O)[C@H](Cc3cc(F)cc(F)c3)NC(=O)Nc3ccc(Cl)cc3F)C(=O)N3CCC[C@H]3C(=O)N3CCCC[C@H]3C(=O)N[C@@H](C)C(=O)N2C1` (stereo partly specified), for which the growth in the test on HCT-15 colon is 11.1%; in the test with HT29 colon it was 15.6%; in the test with SNB-75 CNS, 46.8%; with SNB-19 CNS, 24.4%; in the test on U251 CNS, 28.8%; in the test with SK-MEL-5 melanoma, -12.3% (active). Further, the growth was 26.7% in the test with UACC-62 melanoma; 4.29% (active) in the test on LOX IMVI melanoma; 39.7% with SK-MEL-28 melanoma; 27.7% in the test with EKVX NSCLC; 18.2% with SN12C renal; 30% in the test on UO-31 renal. In addition, the growth with TK-10 renal is 52.8%; with ACHN renal it was 26%; in the test with CAKI-1 renal, 21.5%; in the test on CCRF-CEM leukemia it was 31.3%; in the test on MOLT-4 leukemia, 33.2%.
